Experimental data taken from PubChem BioAssay (Tox21).
Where “and” joins values, the source holds several entries; their conditions need not be identical. Equal values may be shown once. Inconclusive results are not listed. A call without a number means that no potency is given here. Where a structure was tested more than once in an assay, its records may differ in their call. Calls of active or inactive are those of the source. Calls come from the whole dose curve; as a rule, active = well fitted curve in the direction sought with a large enough effect in the repeat runs; inconclusive = weak or mixed curves; inactive = no such curve, though single readings can be large; an effect the other way counts as inactive or inconclusive.

Biological target: Cytochrome P450 2C19 (Homo sapiens) (UniProt P33261)
Test: Cytochrome P450 Family 2 Subfamily C Member 19 (CYP2C19) small molecule antagonists: luciferase reporter qHTS assay (AID 1671197); note: nearly all actives have a fitted effect of over 65% in size
Conditions: P450-Glo CYP2C19 enzyme, luciferin luminescence, 1 h; series mostly up to 115 µM
In short: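 P450-Glo CYP2C19 screening system; proluciferin substrate; DMSO compound stocks; 10 min RT preincubation; NADPH regeneration, 1 h at 37C; luciferin detection reagent, 20 min RT; luminescence as RLU.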
Potency is the fitted concentration of half-maximal effect.

Sequence of Cytochrome P450 2C19 (Homo sapiens) (P33261 whole entry, looked up): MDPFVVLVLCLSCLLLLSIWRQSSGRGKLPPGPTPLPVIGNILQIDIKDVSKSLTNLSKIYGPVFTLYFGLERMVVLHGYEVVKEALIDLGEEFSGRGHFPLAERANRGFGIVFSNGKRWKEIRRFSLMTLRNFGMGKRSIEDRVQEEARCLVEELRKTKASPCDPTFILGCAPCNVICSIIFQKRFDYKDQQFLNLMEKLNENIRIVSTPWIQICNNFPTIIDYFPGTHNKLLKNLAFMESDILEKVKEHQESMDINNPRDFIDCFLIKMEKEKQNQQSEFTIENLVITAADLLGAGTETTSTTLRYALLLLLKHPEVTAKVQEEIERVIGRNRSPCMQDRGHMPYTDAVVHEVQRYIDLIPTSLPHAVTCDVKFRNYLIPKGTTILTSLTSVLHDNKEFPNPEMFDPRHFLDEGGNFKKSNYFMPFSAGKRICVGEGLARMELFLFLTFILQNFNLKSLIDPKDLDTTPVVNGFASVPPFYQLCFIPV

SMILES | Potency
COc1ccc(Cc2cnc(N)nc2N)cc1OC | inactive
CC[C@@H](N)CO | inactive
Cc1cc(OCCOCC[N+](C)(C)Cc2ccccc2)ccc1C(C)(C)CC(C)(C)C | 39.7 µM (active)
CCCC(=O)c1ccccc1 | inactive
CC(C)CCOC(=O)c1ccc(N(C)C)cc1 | 4.9 µM (active)
Cc1occc(=O)c1OC(=O)C(C)C | inactive
Clc1ccc2c(c1)C(N1CCNCC1)=Nc1ccccc1O2 | 63.3 µM (active) and inactive
CC(C)CCOCc1ccccc1 | inactive
CCN(CC)C(=O)Nc1ccc(OCC(O)CNC(C)(C)C)c(C(C)=O)c1 (configuration not stated) | inactive
OCCN1CCNCC1 | inactive
COC(=O)c1cccc(C(=O)OC)c1 | inactive
Cc1cccc2n[nH]nc12 | inactive
COC(=O)[C@H]1[C@H]2C[C@@H]3c4[nH]c5cc(OC)ccc5c4CCN3C[C@H]2C[C@@H](OC(=O)c2cc(OC)c(OC)c(OC)c2)[C@@H]1OC | 41.1 µM (active) and inactive
CC(=O)CC(=O)Nc1ccc2[nH]c(=O)[nH]c2c1 | inactive
Nc1cc(S(=O)(=O)O)cc2cc(S(=O)(=O)O)cc(O)c12 | 19.9 µM (active) and 22.4 µM (active)
CCCCCCCCCCCC[N+](C)(C)C | inactive and 79.6 µM (active)
NCCCCCC(=O)O | inactive
O=C1OC2(c3ccc(O)cc3Oc3cc(O)ccc32)c2ccccc21 | 20 µM (active) and 4.9 µM (active)

Biological target: Cytochrome P450 2C9 (Homo sapiens) (UniProt P11712)
Test: Cytochrome P450 Family 2 Subfamily C Member 9 (CYP2C9) small molecule antagonists: luciferase reporter qHTS assay (AID 1671198); note: nearly all actives have a fitted effect of over 50% in size
Conditions: P450-Glo CYP2C9 enzyme assay, luciferin luminescence; series mostly up to 115 µM
In short: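 CYP2C9 activity was measured with a P450-Glo proluciferin substrate. Enzyme–substrate mix was held with compound for 10 min at room temperature, then NADPH regeneration solution was added for 1 h at 37C. Luciferin product was read as luminescence.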

Sequence of Cytochrome P450 2C9 (Homo sapiens) (P11712 whole entry, looked up): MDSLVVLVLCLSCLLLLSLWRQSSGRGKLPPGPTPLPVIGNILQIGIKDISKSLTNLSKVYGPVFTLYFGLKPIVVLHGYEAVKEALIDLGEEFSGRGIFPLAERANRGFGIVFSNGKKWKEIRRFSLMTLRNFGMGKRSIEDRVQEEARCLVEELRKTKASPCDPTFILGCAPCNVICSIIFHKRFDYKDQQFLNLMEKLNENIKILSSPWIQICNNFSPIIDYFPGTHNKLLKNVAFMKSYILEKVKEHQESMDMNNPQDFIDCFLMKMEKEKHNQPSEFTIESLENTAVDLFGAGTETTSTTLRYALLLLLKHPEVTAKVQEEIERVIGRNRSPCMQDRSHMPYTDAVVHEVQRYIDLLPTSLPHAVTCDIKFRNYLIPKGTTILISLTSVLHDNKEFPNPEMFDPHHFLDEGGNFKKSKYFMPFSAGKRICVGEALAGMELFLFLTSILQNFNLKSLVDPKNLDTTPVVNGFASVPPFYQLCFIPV

SMILES | Potency
O=C1NCC2(CCN(CCc3ccccc3)CC2)O1 | inactive
CC(C)(C)c1cc(C(C)(C)C)c(O)c(C(C)(C)C)c1 | inactive and 35.6 µM (active)
O=C(O)c1cccc(C(=O)O)c1 | inactive
O=C(O[C@@H]1Cc2c(O)cc(O)cc2O[C@@H]1c1cc(O)c(O)c(O)c1)c1cc(O)c(O)c(O)c1 | 40 µM (active) and 27.2 µM (active)
CC(=O)OCCOCCOCCOC(C)=O | inactive
Nc1ccc(O)cc1 | 26.2 µM (active) and 34.7 µM (active)
CCCCCCCCCCCCCC[P+](CCCC)(CCCC)CCCC | 28.1 µM (active) and 50.2 µM (active)
CCC(C)(Oc1ccc(C2(c3ccc(OC(C)(CC)C(=O)O)cc3)CCCCC2)cc1)C(=O)O (configuration not stated) | inactive
C=CC(=O)OCCCCCCCC | inactive
O=C(O)CP(=O)(O)O | inactive
O=C(O)c1cn(-c2ccc(F)cc2)c2cc(N3CCNCC3)c(F)cc2c1=O | inactive
CC1COC(=O)O1 (configuration not stated) | inactive
Cc1cccc([N+](=O)[O-])c1C(=O)O | inactive
CCN1CCCC1CNC(=O)c1cc(S(=O)(=O)CC)c(N)cc1OC (configuration not stated) | inactive
N[C@@H]1CONC1=O | inactive
CCn1c2ccccc2c2cc(N)ccc21 | 12.5 µM (active) and 31.7 µM (active) and 28.3 µM (active)
Oc1c(Cl)cc(Cl)c(Cl)c1Cc1c(O)c(Cl)cc(Cl)c1Cl | 2 µM (active) and 3.56 µM (active) and 1.74 µM (active)

SMILES | Potency
COc1ccc(COC(C)=O)cc1 | inactive
COc1ccc(Cc2cnc(N)nc2N)cc1OC | inactive
CC[C@@H](N)CO | inactive
Cc1cc(OCCOCC[N+](C)(C)Cc2ccccc2)ccc1C(C)(C)CC(C)(C)C | 62.9 µM (active)
CCCC(=O)c1ccccc1 | inactive
CC(C)CCOC(=O)c1ccc(N(C)C)cc1 | 8.71 µM (active)
Cc1occc(=O)c1OC(=O)C(C)C | inactive
Clc1ccc2c(c1)C(N1CCNCC1)=Nc1ccccc1O2 | 17.8 µM (active) and inactive
CC(C)CCOCc1ccccc1 | inactive
CCN(CC)C(=O)Nc1ccc(OCC(O)CNC(C)(C)C)c(C(C)=O)c1 (configuration not stated) | inactive
OCCN1CCNCC1 | inactive
COC(=O)c1cccc(C(=O)OC)c1 | inactive
Cc1cccc2n[nH]nc12 | inactive
Nc1cc(S(=O)(=O)O)cc2cc(S(=O)(=O)O)cc(O)c12 | 39.9 µM (active)
CCCCCCCCCCCC[N+](C)(C)C | inactive
NCCCCCC(=O)O | inactive
O=C1OC2(c3ccc(O)cc3Oc3cc(O)ccc32)c2ccccc21 | 11.2 µM (active)

Biological target: Voltage-gated inwardly rectifying potassium channel KCNH2 (Homo sapiens) (UniProt Q12809)
Test: Human Ether-a-go-go-Related Gene (hERG) channel small molecule antagonists: fluorescence cell-based qHTS assay (AID 1671200); note: nearly all actives have a fitted effect of over 50% in size
Conditions: hERG-U2OS cells, FluxOR thallium flux fluorescence; series mostly up to 76.8 µM
In short: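 Cell line hERG-U2OS; dye FluxOR II, 1 h RT dark; Tl+ stimulus; ex 480/em 540 nm, read each second for 2 min.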

Sequence of Voltage-gated inwardly rectifying potassium channel KCNH2 (Homo sapiens) (Q12809 whole entry, looked up): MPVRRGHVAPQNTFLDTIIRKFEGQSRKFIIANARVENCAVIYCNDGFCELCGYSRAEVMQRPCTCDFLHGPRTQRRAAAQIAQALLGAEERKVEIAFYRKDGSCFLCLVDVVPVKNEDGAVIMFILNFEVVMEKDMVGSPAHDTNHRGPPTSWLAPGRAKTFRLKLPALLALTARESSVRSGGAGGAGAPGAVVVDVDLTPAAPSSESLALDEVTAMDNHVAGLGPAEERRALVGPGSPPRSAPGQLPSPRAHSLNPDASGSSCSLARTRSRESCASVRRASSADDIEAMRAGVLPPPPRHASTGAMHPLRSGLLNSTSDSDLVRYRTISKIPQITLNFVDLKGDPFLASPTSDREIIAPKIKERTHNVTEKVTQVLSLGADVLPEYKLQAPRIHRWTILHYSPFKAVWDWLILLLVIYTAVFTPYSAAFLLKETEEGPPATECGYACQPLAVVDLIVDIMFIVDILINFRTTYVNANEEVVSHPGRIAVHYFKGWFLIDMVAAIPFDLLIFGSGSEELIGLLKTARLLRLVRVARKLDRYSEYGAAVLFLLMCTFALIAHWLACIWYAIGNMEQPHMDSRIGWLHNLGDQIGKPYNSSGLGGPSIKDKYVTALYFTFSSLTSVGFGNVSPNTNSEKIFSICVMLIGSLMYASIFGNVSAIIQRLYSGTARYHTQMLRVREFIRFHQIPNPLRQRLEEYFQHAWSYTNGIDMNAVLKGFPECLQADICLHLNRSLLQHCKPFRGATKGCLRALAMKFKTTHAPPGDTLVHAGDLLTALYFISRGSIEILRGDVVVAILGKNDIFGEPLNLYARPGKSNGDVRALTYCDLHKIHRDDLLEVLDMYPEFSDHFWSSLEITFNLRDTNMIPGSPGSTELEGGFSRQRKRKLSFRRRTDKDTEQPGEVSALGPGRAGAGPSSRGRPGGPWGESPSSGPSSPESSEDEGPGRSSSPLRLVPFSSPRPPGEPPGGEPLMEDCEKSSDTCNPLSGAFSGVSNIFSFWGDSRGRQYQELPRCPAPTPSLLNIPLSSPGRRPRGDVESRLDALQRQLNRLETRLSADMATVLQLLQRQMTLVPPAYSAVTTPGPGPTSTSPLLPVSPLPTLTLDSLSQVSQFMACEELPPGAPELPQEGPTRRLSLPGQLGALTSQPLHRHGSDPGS

SMILES | Potency
O=C1NCC2(CCN(CCc3ccccc3)CC2)O1 | inactive
CC(C)(C)c1cc(C(C)(C)C)c(O)c(C(C)(C)C)c1 | 7.76 µM (active)
O=C(O)c1cccc(C(=O)O)c1 | inactive
O=C(O[C@@H]1Cc2c(O)cc(O)cc2O[C@@H]1c1cc(O)c(O)c(O)c1)c1cc(O)c(O)c(O)c1 | inactive
CC(=O)OCCOCCOCCOC(C)=O | inactive
Nc1ccc(O)cc1 | inactive
CCCCCCCCCCCCCC[P+](CCCC)(CCCC)CCCC | 194 nM (active) and 275 nM (active)
CCC(C)(Oc1ccc(C2(c3ccc(OC(C)(CC)C(=O)O)cc3)CCCCC2)cc1)C(=O)O (configuration not stated) | inactive
C=CC(=O)OCCCCCCCC | inactive
O=C(O)CP(=O)(O)O | inactive
O=C(O)c1cn(-c2ccc(F)cc2)c2cc(N3CCNCC3)c(F)cc2c1=O | inactive
CC1COC(=O)O1 (configuration not stated) | inactive
Cc1cccc([N+](=O)[O-])c1C(=O)O | inactive
N[C@@H]1CONC1=O | inactive
CCn1c2ccccc2c2cc(N)ccc21 | inactive
Oc1c(Cl)cc(Cl)c(Cl)c1Cc1c(O)c(Cl)cc(Cl)c1Cl | inactive
COc1ccc(COC(C)=O)cc1 | inactive
COc1ccc(Cc2cnc(N)nc2N)cc1OC | inactive

SMILES | Potency
CC[C@@H](N)CO | inactive
Cc1cc(OCCOCC[N+](C)(C)Cc2ccccc2)ccc1C(C)(C)CC(C)(C)C | 688 nM (active) and 756 nM (active)
CCCC(=O)c1ccccc1 | inactive
CC(C)CCOC(=O)c1ccc(N(C)C)cc1 | inactive
Cc1occc(=O)c1OC(=O)C(C)C | inactive
Clc1ccc2c(c1)C(N1CCNCC1)=Nc1ccccc1O2 | 43.6 µM (active) and 19 µM (active)
CC(C)CCOCc1ccccc1 | inactive
CCN(CC)C(=O)Nc1ccc(OCC(O)CNC(C)(C)C)c(C(C)=O)c1 (configuration not stated) | inactive
OCCN1CCNCC1 | inactive
COC(=O)c1cccc(C(=O)OC)c1 | inactive
Cc1cccc2n[nH]nc12 | inactive
COC(=O)[C@H]1[C@H]2C[C@@H]3c4[nH]c5cc(OC)ccc5c4CCN3C[C@H]2C[C@@H](OC(=O)c2cc(OC)c(OC)c(OC)c2)[C@@H]1OC | 3.46 µM (active) and 6.34 µM (active) and 10.7 µM (active)
CC(=O)CC(=O)Nc1ccc2[nH]c(=O)[nH]c2c1 | inactive
Nc1cc(S(=O)(=O)O)cc2cc(S(=O)(=O)O)cc(O)c12 | inactive
CCCCCCCCCCCC[N+](C)(C)C | 21.9 µM (active)
NCCCCCC(=O)O | inactive
O=C1OC2(c3ccc(O)cc3Oc3cc(O)ccc32)c2ccccc21 | 15.5 µM (active) and inactive
